NPC1 promoter act = activators of NPC1 promoter. Huh7 NPC1 promoter luciferase reporter, 24 h. Potency, µM (highest dose often 9.22 µM), inactives show at the top dose activation, actives largely listed as activators. actives 2.4% (n = 320,000). AID 485313; also: % of control where 0% means no effect; nearly all actives have a fitted effect of over 60% in size
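Compounds in DMSO were transferred onto Huh7 NPC1-luciferase reporter cells pre-incubated 2 h; after 24 h at 37 °C, Amplite reagent was dispensed and luminescence recorded 10 min later.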
SMN2 splice up = increases expression of the SMN2 splice variant. HEK293 SMN2-luciferase splicing reporter, luminescence, 30-36 h. Potency, µM (top dose mostly 46.1 µM), for the others: at the top dose activity change, positive = activation, actives largely listed as activators. actives 2.8% (n = 210,000). AID 1458; also: % of control where 0% means no effect; nearly all actives have a fitted effect of over 55% in size
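HEK293 cells carry an SMN2 minigene-luciferase reporter in which exon 7 inclusion puts luciferase in frame. Cells were seeded at 2000 cells/well, attached for 10-12 hours, then exposed to compounds for 30-36 hours at 37C before ONE-Glo luminescence.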
ELG1 genotox = induces genotoxicity in HEK293T cells with luciferase-tagged ELG1. HEK293T ELG1-luciferase reporter, luminescence, 16 h. Potency, µM (top dose mostly 46 µM), inactives show at the top dose activity change, positive = activation, actives largely listed as activators. actives 1.3% (n = 330,000); also: % of control where 0% means no effect; nearly all actives have a fitted effect of over 60% in size
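HEK293T cells expressing luciferase-tagged ELG1 were treated with compound or DMSO for 16 hr at 37°C. Luciferase activity was then read after 30 min with ONE-Glo at room temperature; rising signal flags genetic stress.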
FLuc counter = firefly luciferase modulation, counter-screen for miR-21 project; purified FLuc, Km substrates, luminescence inhibition; Potency, µM (series often up to 57.5 µM), for inactives: top-dose activity change, negative = inhibition, usual class: inhibitors; actives 6.9% (n = 360,000);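 also: plate controls were vehicle for no effect and reference inhibitor for full effect; nearly all actives have a fitted effect of over 55% in size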
Target sequence (P08659 whole entry, looked up): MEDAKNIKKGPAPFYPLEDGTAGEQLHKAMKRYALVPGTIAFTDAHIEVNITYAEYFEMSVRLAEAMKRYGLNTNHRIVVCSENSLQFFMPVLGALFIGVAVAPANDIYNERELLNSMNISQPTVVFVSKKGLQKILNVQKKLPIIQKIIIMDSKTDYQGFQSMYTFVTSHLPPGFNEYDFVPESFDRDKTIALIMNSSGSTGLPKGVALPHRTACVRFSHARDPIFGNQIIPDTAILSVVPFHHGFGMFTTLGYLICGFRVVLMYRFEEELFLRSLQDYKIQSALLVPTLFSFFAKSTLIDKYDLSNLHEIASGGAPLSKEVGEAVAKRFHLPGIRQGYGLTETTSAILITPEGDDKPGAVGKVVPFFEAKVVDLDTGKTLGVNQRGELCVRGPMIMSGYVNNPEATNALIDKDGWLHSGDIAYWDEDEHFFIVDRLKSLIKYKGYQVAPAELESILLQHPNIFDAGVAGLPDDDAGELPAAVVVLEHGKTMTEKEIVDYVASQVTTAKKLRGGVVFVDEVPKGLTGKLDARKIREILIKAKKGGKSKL
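Biochemical qHTS of compounds, final roughly 60 µM downward over six points, against 10 nM purified firefly luciferase using Km concentrations of substrates (10 uM D-luciferin, 10 uM ATP) in Tris acetate pH 7.5 buffer; luminescence output.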
Rab9 prom act = activates the Rab9 promoter | actives 2.8% (n = 320,000) | AID 485297 | Huh7 Rab9 promoter-luciferase reporter, luminescence, 24 h | Potency, µM (highest dose often 9.22 µM), inactives show at the top dose activation, negative = inhibition, hits mostly activators; also: % of control where 0% means no effect; nearly all actives have a fitted effect of over 60% in size
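Cells were plated at 1500 per well in reduced-serum medium with 10% FBS and left 2 h. Compound in DMSO was then added for 24 h at 37 °C. Reporter signal was read by luminescence after 10 min with luciferase detection reagent.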
An asterisk follows results filed as active; ? = inconclusive; · = not tested or not shown; [ ] = dose if it differs, or a comment. Compounds with a hit are over-represented: about 7.4% of the library has one in this group of screens. Calls follow the shape of the dose curve; as a rule, active = well fitted curve in the direction sought with a large enough effect; inconclusive = small, poorly fitted or top-dose-only effect, or another doubt; inactive = no such curve, though single readings can be large; an effect the other way counts as inactive or inconclusive. Potency is read from the fitted curve at half-maximal effect.

SMILES | NPC1 promoter act | SMN2 splice up | ELG1 genotox | FLuc counter | Rab9 prom act
COc1nc(OC)nc(Oc2ccc([N+](=O)[O-])cc2Cl)n1 | -1% | -2% | 3% | -3% | -6%
Cc1ccc(C(=O)n2nc(C)c(S(=O)(=O)N3CCOCC3)c2C)cc1 | · | · | · | -2% | ·
CCOc1ccc(CNC(=O)CCC(=O)n2ncc3ccc(Cl)cc32)cc1 | 2% | · | 5% | 3% | 0%
O=C(CNC(=O)c1cccs1)c1ccc([N+](=O)[O-])cc1 | ? | ? | ? | 24µM* | 2.8µM*
CN(C)C(=O)c1cc(C(=O)c2ccc(F)cc2C(F)(F)F)c[nH]1 | -11% | · | -12% | 0% | 0%[1.84 µM]
CCCCC(=O)OCc1nc(N)nc(Nc2ccccc2C)n1 | 2% | 10% | ? | 19µM* | 2%
N#Cc1cc[n+](CC(=O)c2ccc(NC(=O)c3ccccc3)cc2)cc1 | 2% | · | 5% | -19% | 8%
CCN1CCN(CCCNC(=O)C2CCCN(c3nc4c(C)cc(C)cc4s3)C2)CC1 (stereo not drawn) | 17% | · | ? | 17µM* | 3%
CC1=NN(c2nc(-c3ccc(Cl)cc3)cs2)C(=O)C1 | 7% | -2% | -6% | 15µM* | -5%
CCOc1ccc(NC(=O)CCCc2cc(-c3ccc(OCC)cc3)on2)cc1 | -1% | 14% | 7% | -3% | 0%
CC1(C)CC(NC(=O)c2ccccc2F)CC(C)(C)N1 | 2% | · | -5% | 5% | -2%
CC(=O)c1sc(N/N=C\c2ccc(N(C)C)cc2)nc1C | 1.3µM* | · | 4.6µM* | 1.3µM* | 2.5µM*
O=C(CSCc1ccc(F)cc1)Nc1ccccc1 | 5% | 6% | 9% | -22% | -2%
O=C(c1ccc(N2C(=O)C3C4c5ccccc5C(c5ccccc54)C3C2=O)cc1)N1CCOCC1 (stereo not drawn) | 0% | 0% | 1% | -1% | 0%
COc1ccc(-c2coc3cc(O)ccc3c2=O)cc1 | · | 11µM* | · | · | ·
Cc1ccc(S(=O)(=O)N2CCN(S(=O)(=O)N3CCCCCC3)CC2)cc1 | -2% | · | 1% | 1% | -15%
CC(=O)Oc1ccc(C(=O)NC(C)CCc2ccccc2)cc1 (stereo not drawn) | -4% | · | 4% | -2% | -2%
CCOC(=O)C1CCCN(c2nc3c(S(=O)(=O)c4ccc(Br)cc4)nnn3c3ccsc23)C1 (stereo not drawn) | · | · | · | 1% | ·
O=C(c1ccco1)c1coc2c1cc(O)c1ccccc12 | 29% | 4% | ? | ? | ?
CCc1ccc(NC(=O)Cn2c(=O)n(-c3ccc(OC)cc3)c(=O)c3ccc(C(=O)NCc4ccc(C)cc4)cc32)cc1 | · | 8% | · | 2% | ·
O=C(COC(=O)c1ccccc1)c1ccc(Br)cc1 | 2.2µM* | 8% | 9% | 0.54µM* | 4µM*
COc1ccc(C2NC(=O)C(C#N)=C(S)N2c2ccc(C)cc2)cc1OC (stereo not drawn) | -1% | 17% | 2% | 19µM* | -2%
CCc1nnc(NC(=O)CSc2nc3c(cc2C#N)CCCC3)s1 | 0.89µM* | 5.6µM* | ? | 0.85µM* | 0.5µM*
O=[N+]([O-])c1ccc(N/N=C/c2cn(-c3ccccc3)nc2-c2ccccc2)cc1 | 20% | -26% | ? | 2.7µM* | 29%
Cc1ccc(C(=O)NN2C(=O)C3C(C2=O)C2C=CC3C23CC3)cc1 (stereo not drawn) | 0% | -17% | -2% | 5% | -6%
SMILES | NPC1 promoter act | SMN2 splice up | ELG1 genotox | FLuc counter | Rab9 prom act
CCOC(=O)N1CCN(C(=O)c2cc(COc3ccc(F)cc3F)on2)CC1 | 18% | · | ? | ? | ?
COc1ccc2c(c1OC)C(=O)N(c1ccc(C)cc1)C2 | 1.1µM* | · | 18µM* | 3µM* | 0.71µM*
Cc1nc2ccccn2c1C(=O)NCc1ccc2c(c1)OCO2 | -7% | -38% | 1% | 5% | 1%
CCn1c2ccccc2c2cc(NC(=O)N3CCOCC3)ccc21 | ? | ? | ? | 3%[2.3 µM] | 3.5µM*
O=C(CN1C(=O)COc2ccc(S(=O)(=O)N3CCCCCC3)cc21)NCCc1ccccc1 | · | · | · | -12% | ·
CC(=O)c1cccc(OCc2cc(C(=O)N3CC4C[C@@H]5CC3C[C@H](C4)C5)no2)c1 | -4% | · | 5% | ? | -4%
O=C(CC1S/C(=N/N=C/C=C/c2ccccc2)NC1=O)Nc1ccc(C(=O)O)cc1 (stereo not drawn) | -4% | -6% | -11% | 13µM* | -3%
O=C(O)c1ccc(-n2c(O)c(C=C3N=c4ccccc4=N3)sc2=S)cc1 | 1% | · | -3% | 13µM* | -2%
CCOC(=O)c1ccc(NC(=O)CCc2nc(-c3ccc(C)cc3)no2)cc1 | -2% | -101% | 23µM* | 1% | 8%
CC(=O)Nc1ccc(NC(=O)C(NC(=O)C2CCC(C)CC2)C(C)C)cc1 (stereo not drawn) | · | 0% | · | -3% | ·
COc1cccc(Cn2cc(C)cc(NC(=O)NCc3ccccc3)c2=O)c1 | 15% | · | 4% | 2.1µM* | 18%
COc1ccccc1NC(=O)c1cc2c(=O)n(Cc3cccs3)ccc2nc1C | · | · | · | -4% | ·
Cc1cccnc1Nc1nc(-c2ccccn2)cs1 | ? | · | 5.8µM* | ? | -1%
COc1cccc(OC)c1C(=O)Nc1nnc(-c2ccc(F)cc2)s1 | 1% | · | 2% | -27% | 11%
COc1ccc(-c2nc(SCC(=O)Nc3ccc4c(c3)OCCO4)c(-c3ccccc3)[nH]2)cc1 | · | -22% | · | 6µM* | ·
CN1CCN(C(=O)c2cnn(-c3ccc(F)cc3F)c2C2CCN(C(=O)OC(C)(C)C)CC2)CC1 | · | · | · | -3% | ·
c1ccc(-c2cn3nc(-c4ccccc4)cnc3n2)cc1 | 0.63µM* | 2µM* | ? | 0.21µM* | 0.45µM*
Cc1ccc(CN(C)C(=O)C2CCC(=O)N(CCc3ccccc3)C2)o1 (stereo not drawn) | 14% | · | 14% | ? | 17%
COC(=O)C1CCN(C(=O)C2CCCCC2)CC1 | -3% | ? | -1% | -2% | -1%
Cc1ccc(NC(=O)CSc2nc3n[nH]c(C)c3c(=N)n2-c2ccccc2C)cc1C | · | · | · | 2% | ·
CC1CN(C(=O)c2ccc(COc3ccc4ccccc4c3)o2)CC(C)O1 (stereo not drawn) | 22% | · | 11% | 17µM* | ?
NC(=O)C1CCN(Cc2ccc(OCc3ccccc3)cc2)CC1 | 2.5µM* | · | ? | 15µM* | ?
O=C(CN1C(=O)/C(=C\c2cccc(Br)c2)Oc2ccccc21)NCCCN1CCOCC1 | -1% | · | 0%[9.26 µM] | 6.7µM* | -6%
Cc1cc(-c2cc(N)n(-c3ccccc3)n2)c(C)n1C1CCCC1 | 3.5µM* | 1% | ? | 6µM* | 1.6µM*
COc1ccc(/C(N)=N/OC(=O)COc2ccccc2Cl)cc1 | 7% | ? | ? | 21µM* | 11%
Cc1ccc2c(c1)C(=O)OC(C(=O)Nc1ncc(Cc3ccccc3)s1)C2 (stereo not drawn) | · | 15% | · | 0% | ·
COc1cc(SC)ccc1C(=O)Nc1ccc2ncccc2c1 | 1.3µM* | · | ? | 0.76µM* | 0.45µM*

Screening data as filed in PubChem BioAssay.
